Measurements published in PubChem BioAssay (Tox21).
Values without a mark were called inactive. Activity calls are given as the source filed them. The call rests on the fitted dose curve.

Target: Muscarinic acetylcholine receptor M1 (Homo sapiens) (UniProt P11229)
Test: Cholinergic receptor muscarinic 1 (CHRM1) small molecule agonists, cell-based qHTS assay (AID 1963589); further: nearly all actives have a fitted effect of over 35% in size
Details: CHRM1-CHO cells, agonist mode, calcium flux fluorescence; series mostly up to 76.8 µM; activation: at the top concentration
Source text: National Center for Advancing Translational Sciences [NCATS]
Division of Preclinical Innovation [DPI]
U.S. Environmental Protection Agency [EPA]
National Institutes of Environmental Health Sciences [NIEHS]
National Toxicology Program [NTP]
U.S. Food and Drug Administration [FDA]
The CHRM1 is a muscarinic receptor. This receptor plays a crucial role in learning and memory processes and has long been identified as a promising therapeutic target for the improvement of cognitive decline in Alzheimer's disease (AD). The CHRM1-CHO cell line stably expressing human muscarinic acetylcholine receptor M1 (CHRM1) can be used for screening agonists and antagonists of interactions between CHRM1 and its ligands. The CHRM1-CHO Calcium Flux Assay is a homogeneous fluorescence-based assay for detecting the intracellular calcium level using FDSS kinetic plate reader system.
CHRM1-CHO cells were dispensed at 1000 cells/3uL/well in 1536-well black-clear bottom plates using a Multidrop Dispenser. After the assay plates were incubated at a 37 C/5% CO2 incubator for 18 h, 3 uL of Dye Loading Buffer was transferred to the assay plate by a Flying Reagent Dispenser. The assay plates were incubated at 37 C for 1h. For agonist mode, 23 nL of compounds dissolved in DMSO, positive controls or DMSO only was transferred to the assay plate by a pin tool. […] Each test compound was measured at 15 concentrations in three independent runs.
On the % scale 0 is the no-effect control and ±100 the full control effect.

Chain of Muscarinic acetylcholine receptor M1 (Homo sapiens) (P11229 whole entry, looked up): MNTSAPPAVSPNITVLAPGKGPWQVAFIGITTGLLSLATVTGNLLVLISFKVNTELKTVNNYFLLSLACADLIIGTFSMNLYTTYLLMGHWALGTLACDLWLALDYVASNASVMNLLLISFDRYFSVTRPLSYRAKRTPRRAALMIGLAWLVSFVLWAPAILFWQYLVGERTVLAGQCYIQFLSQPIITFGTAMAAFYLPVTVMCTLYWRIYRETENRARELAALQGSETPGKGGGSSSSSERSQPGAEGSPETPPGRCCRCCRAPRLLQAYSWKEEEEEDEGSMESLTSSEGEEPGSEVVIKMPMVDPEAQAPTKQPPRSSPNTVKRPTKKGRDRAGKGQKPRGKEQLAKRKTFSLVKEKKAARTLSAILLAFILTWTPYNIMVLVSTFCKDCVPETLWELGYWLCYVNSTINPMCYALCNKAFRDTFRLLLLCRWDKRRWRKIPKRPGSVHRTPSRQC

Row | SMILES | activation | Potency
1 | CCOC(=O)C(c1c(O)c2ccccc2oc1=O)c1c(O)c2ccccc2oc1=O | -0.606% [at 35.3 µM] | 
2 | CCNCC |  | inactive
3 | O=[N+]([O-])c1ccc(Cl)cc1 |  | inactive
4 | CC(=[OH+])/C=C(/C)[O-].CC(=[OH+])/C=C(\C)[O-].CC(=[OH+])/C=C(\C)[O-].[Fe] | -0.557% | 
5 | O=C(O)CCCOc1ccc(Cl)cc1Cl |  | inactive
6 | CCCCOC(=O)c1ccccc1C(=O)OCCCC |  | inactive
7 | CC1(C)C(=O)NC(=O)NC1=O | 0.407% | 
8 | C=C1CC[C@@]2(O)[C@H]3Cc4ccc(O)c5c4[C@@]2(CCN3CC2CC2)[C@H]1O5 | -0.777% [at 35.3 µM] | 
9 | OC(Cc1ccccc1Cl)(Cn1cncn1)C1(Cl)CC1 (stereo not given) | 0.0889% | 
10 | Cc1cc(O)ccc1Cl |  | inactive
11 | O=C1C(Cl)=C(Cl)C(=O)c2ccccc21 |  | inactive
12 | O=C(O)C1C2CCC(O2)C1C(=O)O (stereo not given) |  | inactive
13 | CCOC(=S)S |  | inactive
14 | Cc1ccc(N)cc1N |  | inactive
15 | O=C(O)C(F)(F)C(F)(F)C(F)(F)C(F)(F)C(F)(F)C(F)(F)F | -0.0108% | 
16 | C=C(C#N)CCC#N | 0.644% | 
17 | CC(C)N1C(=O)c2ccccc2NS1(=O)=O |  | inactive
18 | CC1CC(CC2CCC(N)C(C)C2)CCC1N (stereo not given) | -0.877% | 
19 | CCCCCCCCCCCCOS(=O)(=O)O |  | inactive
20 | CC(C)Nc1ccc(Nc2ccccc2)cc1 | -0.901% | 

Row | SMILES | activation | Potency
21 | O=C(O)C(F)(F)C(F)(F)C(F)(F)C(F)(F)C(F)(F)C(F)(F)C(F)(F)F |  | inactive
22 | COc1ccc(N)cc1 |  | inactive
23 | O=P(Cl)(Cl)Cl | -0.0775% | 
24 | BrCCc1ccccc1 | 1.13% | 
25 | c1ccc(N2CCNCC2)cc1 | 14.2% [at 35.3 µM] | 
26 | CC[N+](=O)[O-] |  | inactive
27 | O=C(O)COc1ccccc1 |  | inactive
28 | O=S(=O)(Cl)Cl | -0.38% | 
29 | CC(Cl)C(=O)O (stereo not given) | -0.278% | 
30 | COC[C@H](C)N(C(=O)CCl)c1c(C)csc1C | -0.667% | 
31 | CCCCCCCCCCOC(=O)c1ccccc1C(=O)OCCCCCCCCCC | -0.129% | 
32 | CCC(CC)Nc1c([N+](=O)[O-])cc(C)c(C)c1[N+](=O)[O-] |  | inactive
33 | CCOC(=O)CC(SP(=O)(OC)OC)C(=O)OCC (stereo not given) |  | inactive
34 | COc1ccc(C(O)(c2cncnc2)C2CC2)cc1 (stereo not given) | 1.09% | 
35 | O=C1CC(=O)NC(=O)N1 | 4.41% | 
36 | ClCCN1CCCC1 | 1.64% [at 35.3 µM] | 
37 | CCCCCCCCCCCCCCCCCC(=O)O |  | inactive
38 | Nc1cccc2ccccc12 |  | inactive
39 | CCCCCCCCSC(=O)Oc1cc(Cl)nnc1-c1ccccc1 | -0.207% | 
40 | CCCCc1c(C)nc(NCC)[nH]c1=O | -1.55% | 
